For 40 compounds, growth results are on record in PubChem BioAssay (NCI).

Several values for one entry are separate records, joined by “and”; a condition that tells them apart may be missing. Identical values can stand only once. This is part of a sample that, as a whole, favours compounds with a hit. Of some 83,000 tested, about 20% had one in any assay.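 In brief: 96-well plates, 48 h treatment, single concentration, percent growth endpoint.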 Activity calls are given as the source filed them. Rule for the calls: active = growth percent below 10; inactive = the rest.

The test system of the test is MDA-MB-468 breast. Nature of the test: NCI-60 one-dose screen, 48 h (100 = growth as untreated, 0 = no growth, -100 = all killed). As to conditions: 10 µM unless noted.
For `O=C(Nc1ccncc1)C(=O)c1cn(S(=O)(=O)c2cccc(F)c2)c2ccccc12`, the growth was 12% (inactive).
Then `COc1ccccc1-n1c(-c2sc(NC(C)=O)nc2C)n[nH]c1=S`, with 124% (inactive); and `NC(=O)c1cccc(-n2ccc3cc(NC(=O)Nc4ccc(Cl)c(Cl)c4)ccc32)n1`, with 60.8% (inactive).
The result for `Nc1c(S(=O)(=O)O)cc(Br)c2c1C(=O)c1ccccc1C2=O` reads 102% (inactive) and 107% (inactive); that for `O=C(Nc1ccc2ncnc(Nc3ccc(F)c(Cl)c3)c2c1)c1cccs1`, -23.8% (active); that for `COc1cnc2c(c1)C(=O)c1c-2n(CCCn2ccnc2)c(=O)c2cc(Cl)ccc12`, -11.2% (active).
For `CCOC(=O)c1c(C)nc(C)c(C(=O)OCC)c1-c1cccnc1`, the growth was 94.8% (inactive).
On to `O=C(NN=C1CCCCC1)C(=O)NN=C1CCCCC1`, for which the growth is 113% (inactive).
The result for `C=C(c1ccc(C(=O)NCCCn2ccnc2)cc1)c1cc2c(cc1C)C(C)(C)CCC2(C)C` reads -5.41% (active); that for `CCOC(=O)C(CNc1ccccc1)C(=O)OCC`, 93.3% (inactive); that for `CCOC(=O)C1=C(c2ccccc2)N=c2s/c(=C/c3ccc(Br)cc3)c(=O)n2C1c1ccc(O)cc1` (stereo not given), 83.7% (inactive).
Then `Cc1c(C(=O)NCCN2CCOCC2)cn2ncnc(Oc3ccc(NC(=O)Nc4ccc(Cl)c(C(F)(F)F)c4)cc3)c12`, with -10.4% (active); and `Cc1ccc(C(=NN=C(N)N)c2ccc(C)cc2)cc1`, with -42.5% (active).
Then `COc1cc2nc(N3CCC[C@@H](NC(=O)C4COc5ccccc5O4)C3)nc(N)c2cc1OC` (stereo not given in full), with 108% (inactive) and 103% (inactive); and `COc1cc(/C=C2\C(=O)N(Cc3ccc(Cl)cc3)c3ccccc32)cc(OC)c1OC`, with -18.3% (active).
With `Cc1cc(C)c(C#N)c(Sc2nc(C)c([N+](=O)[O-])c(C)c2C#N)n1`, the growth is 46% (inactive).
Consider `O=C(NNc1ccc(-c2ccccc2)nn1)c1ccccc1`, for which the growth was 103% (inactive).
As to `Fc1ccccc1Nc1n[nH]c(=S)s1`, the growth is 106% (inactive).
Consider `CCN(CC)CCOc1ccc(C(=C(c2ccccc2)C2CCCC2)c2ccc(OCCN(CC)CC)cc2)cc1`, for which the growth is -77.5% (active).
`Cc1ncc(C(=O)Nc2ccc(CN3CCN(C)CC3)c(C(F)(F)F)c2)cc1C#Cc1cnc2cccnn12`: the growth is 7.08% (active).
Then `[2H]C([2H])([2H])Oc1ccc(F)cc1/C=C/C(=O)/C=C(/C=C/c1cc(F)ccc1OC([2H])([2H])[2H])OB(F)F`, with 69.5% (inactive); and `COc1ccc(-c2cc(-c3cc(OC)c(OC)c(OC)c3)c(C#N)c(N3CCOCC3)n2)cc1O`, with 76.7% (inactive).
The result for `CC(=O)Nc1nc(C)c(C(=O)NNC=O)s1` reads 116% (inactive); that for `O=C(Cc1ccc(/C=C/C(=O)c2ncc[nH]2)cc1)Nc1ccc(Cl)cc1`, 9.49% (active).
Consider `Cc1cccc2nc3c(n12)C(=O)C(=O)c1ccccc1-3`, for which the growth was 79.9% (inactive).
Then `Nc1ncc(-c2ccc(C(F)(F)F)cc2)c(NC2CCCCCC2)n1`, with -3.25% (active).
Then `Cc1cc2nc(C(Cl)Cl)nc(-c3ccc(Cl)cc3)n2n1`, with -47.3% (active); and `CN1CCN(Cc2ccc(NC(=O)c3cncc(C#Cc4cnc5ccc(NCCCO)nn45)c3)cc2C(F)(F)F)CC1`, with -59.6% (active); and `Cc1nc(Nc2ccc(Cl)cc2)c2cnn(-c3ccccc3)c2n1`, with 98.3% (inactive).
The result for `CCCCOCc1cc(CN2CCN(C)CC2)c(O)c2ncccc12` reads 46.1% (inactive); that for `CN(C)c1ccc(C(=NO)c2ccc(N(C)C)cc2)cc1`, -0.198% (active); that for `C[C@]12CC[C@H]3[C@@H](CC=C4C[C@@H](O)CC[C@@]43C)[C@@H]1CC[C@@H]2C(=O)C/C=N/O`, 90.2% (inactive).
With `CCCCCCCCc1cc[n+](CC(=O)c2ccc(Br)cc2)cc1`, the growth is -87% (active).
Turning to `OC(CBr)CCBr` (stereo not given), the growth was 97.4% (inactive).
The result for `C#CCOc1ccccc1/C=N/Nc1nc(-c2ccc(Cl)cc2)cs1` reads 95.6% (inactive); that for `O=CN1N=C(c2ccc(Nc3ccnc4cc(Cl)ccc34)cc2)CC1c1ccccc1` (stereo not given), 3.07% (active); that for `C#CCOc1cccc(Nc2ncnc3ccc(NC(=O)CCl)cc23)c1`, -54% (active).
The result for `O=C(c1ccccc1)C1(Br)CCCCC1` reads 90.3% (inactive); that for `CN(Cc1ccccc1)c1nc(Cl)c(C2CC(c3ccccc3)=NN2c2ccccc2)s1` (stereo not given), 98.7% (inactive); that for `NS(=O)(=O)c1ccc(-n2nc(C(=O)N/N=C\c3ccc(F)cc3)cc2-c2ccc(Br)cc2)cc1`, 73.9% (inactive).
